Data reported in PubChem BioAssay (NCI).
The panel holds about 79,000 compounds, 15% with a hit somewhere; the sample as a whole holds those more often. Calls of active or inactive are those of the source. No stated cut-off is given here; in the data, active means growth inhibition above about 70%; inactive means the rest.

How the values were obtained:
[1] = NCI Yeast Anticancer Drug Screen. Data for the rad52 strain (AID 147);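 further: 0% = growth of vehicle-treated control cultures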; details: S. cerevisiae rad52 mutant growth inhibition, active compounds read high
Outline: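 Yeast strain carrying a DNA damage repair alteration was exposed to test compounds. Growth inhibition was measured relative to vehicle-treated controls.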

[2] = NCI Yeast Anticancer Drug Screen. Data for the wt1 strain (AID 149);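 further: 0% = growth of vehicle-treated wt1 cultures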; details: S. cerevisiae wt1 strain (SPY 50644) growth inhibition, active compounds read high
Outline: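 Growth inhibition read against vehicle controls after compound exposure of the wt1 yeast strain.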

[3] = NCI Yeast Anticancer Drug Screen. Data for the rad50EPP+ strain (AID 151);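 further: 0% = growth of vehicle-treated control cultures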; details: S. cerevisiae rad50 mutant strain, active compounds read high
Outline: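 Yeast strain carrying rad50 alteration (rad50EPP+) exposed to compounds; growth inhibition measured relative to vehicle-treated controls.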

[4] = NCI Yeast Anticancer Drug Screen. Data for the mgt1 strain (AID 153); details: S. cerevisiae mgt1 mutant growth inhibition, active compounds read high
Outline: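 Yeast mgt1 strain (DNA repair/cell-cycle alteration panel) exposed to compounds; growth inhibition measured relative to vehicle-treated controls.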

[5] = NCI Yeast Anticancer Drug Screen. Data for the rad50 strain (AID 155);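 further: 0% = growth of vehicle-only cultures of the same strain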; details: S. cerevisiae rad50 strain growth inhibition, active compounds read high
Outline: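 Readout: growth inhibition relative to vehicle-treated cultures. Compound exposure was carried out in a genetically defined yeast strain deficient in DNA damage repair.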

[6] = NCI Yeast Anticancer Drug Screen. Data for the mec2-1 strain (AID 157); details: S. cerevisiae mec2-1 strain, active compounds read high
Outline: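 mec2-1 yeast strain, carrying an alteration in DNA damage repair or cell cycle control, was exposed to compounds; growth inhibition was measured relative to vehicle-treated controls.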

[7] = NCI Yeast Anticancer Drug Screen. Data for the rad14 strain (AID 159);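 further: 0% = growth of vehicle-treated control cultures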; details: S. cerevisiae rad14 strain growth inhibition, active compounds read high
Outline: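 Growth inhibition vs vehicle controls; genetically altered yeast strain (DNA damage repair defect) treated with test compounds.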

[8] = NCI Yeast Anticancer Drug Screen. Data for the sgs1 mgt1 strain (AID 161);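 further: 0% = growth of cultures given vehicle only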; details: S. cerevisiae sgs1 mgt1 strain, active compounds read high
Outline: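 Yeast cells carrying a defined DNA-repair defect were exposed to test compounds. Growth inhibition was measured relative to vehicle-treated controls.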

[9] = NCI Yeast Anticancer Drug Screen. Data for the CLN2oe strain (AID 163);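 further: 0% = growth of vehicle-only control cultures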; details: S. cerevisiae CLN2oe strain, active compounds read high
Outline: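 Yeast cells carrying a defined cell-cycle control alteration were exposed to test compounds. Growth inhibition was scored against vehicle-treated control cultures.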

[10] = NCI Yeast Anticancer Drug Screen. Data for the cln2 rad14 strain (AID 165);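 further: 0% = growth equal to vehicle treated cultures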; details: S. cerevisiae cln2 rad14 strain, active compounds read high
Outline: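 Yeast carrying cln2 and rad14 alterations (cell cycle control and DNA damage repair) were exposed to compounds. Growth inhibition was measured against vehicle-treated controls.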

[11] = NCI Yeast Anticancer Drug Screen. Data for the bub3 strain (AID 167); details: S. cerevisiae bub3 mutant strain, active compounds read high
Outline: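 Readout: yeast growth inhibition, expressed relative to vehicle-only wells. The test organism is a mutant strain from a panel with lesions in DNA repair or checkpoint genes.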

[12] = NCI Yeast Anticancer Drug Screen. Data for the wt2 strain (AID 169);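 further: 0% = growth of vehicle-treated yeast cultures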; details: S. cerevisiae wt2 strain growth inhibition, active compounds read high
Outline: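 Yeast cells were exposed to test compounds, and growth inhibition was measured relative to vehicle-treated controls.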

[13] = NCI Yeast Anticancer Drug Screen. Data for the mlh1 strain (AID 171);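 further: 0% = growth of vehicle-treated control cultures of the same strain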; details: S. cerevisiae mlh1 strain growth inhibition, active compounds read high
Outline: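 Yeast carrying a defined genetic alteration in DNA damage repair or cell cycle control were exposed to test compounds. Growth inhibition was measured relative to vehicle-treated controls.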

[14] = NCI Yeast Anticancer Drug Screen. Data for the sgs1 strain (AID 173);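 further: 0% = growth of vehicle-only control cultures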; details: S. cerevisiae sgs1 mutant, active compounds read high
Outline: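 Yeast mutant strains carrying defined defects in DNA damage repair or cell cycle control were exposed to test compounds. Growth inhibition was scored against vehicle-treated controls.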

[15] = NCI Yeast Anticancer Drug Screen. Data for the mlh1 rad18 strain (AID 175); details: S. cerevisiae mlh1 rad18 strain growth inhibition, active compounds read high
Outline: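 Growth inhibition of the yeast strain was measured after compound exposure and expressed relative to vehicle-treated controls. The strain carries defined defects in DNA damage repair.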

[16] = NCI Yeast Anticancer Drug Screen. Data for the rad18 strain (AID 177); details: S. cerevisiae rad18 mutant growth inhibition, active compounds read high
Outline: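 Yeast carrying a defined DNA damage repair alteration were exposed to compounds. Growth inhibition was expressed relative to vehicle-treated controls.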

[17] = at 5.0 µM (retest, dose inferred, filed as 0.5)
[18] = at 50.0 µM (retest, dose inferred, filed as 5.0)

Measured: growth inhibition

Nc1ccc(/C=C/c2ccc3cccnc3c2)cc1
inactive: [1]; at 1.2 µM -3% | [1]; at 3.7 µM -3% | [1]; at 11.0 µM -1% | [1]; at 33.0 µM 11% | [1]; at 100.0 µM 29% | [2]; at 1.2 µM 0% | [2]; at 3.7 µM -1% | [2]; at 11.0 µM -3% | [2]; at 33.0 µM -4% | [2]; at 100.0 µM -7% | [3]; at 1.2 µM -2% | [3]; at 3.7 µM 1% | [3]; at 11.0 µM 8% | [3]; at 33.0 µM 34% | [3]; at 100.0 µM 41% | [4]; at 1.2 µM 0% | [4]; at 3.7 µM 1% | [4]; at 11.0 µM -3% | [4]; at 33.0 µM -3% | [4]; at 100.0 µM 22% | [5]; at 1.2 µM 5% | [5]; at 3.7 µM 29% | [5]; [17] 5% | [5]; at 11.0 µM 23% | [5]; at 33.0 µM 14% | [5]; [18] 28% | [5]; at 50.0 µM 10.8% | [5]; at 100.0 µM 29% | [6]; at 1.2 µM -2% | [6]; at 3.7 µM -2% | [6]; [17] -1% | [6]; at 11.0 µM -3% | [6]; at 33.0 µM 1% | [6]; [18] 17% | [6]; at 50.0 µM 1.95% | [6]; at 100.0 µM 6% | [7]; at 1.2 µM 1% | [7]; at 3.7 µM 4% | [7]; at 11.0 µM 5% | [7]; at 33.0 µM 13% | [7]; at 100.0 µM 28% | [8]; [17] 3% | [8]; [18] 50% | [8]; at 50.0 µM 46.2% | [9]; at 1.2 µM 2% | [9]; at 3.7 µM 2% | [9]; at 11.0 µM 1% | [9]; at 33.0 µM -4% | [9]; at 100.0 µM 0% | [10]; [17] -5% | [10]; [18] 3% | [10]; at 50.0 µM -6.75% | [11]; at 1.2 µM 5% | [11]; at 3.7 µM 23% | [11]; [17] 24% | [12]; at 1.2 µM 1% | [12]; at 3.7 µM 8% | [12]; at 11.0 µM -2% | [12]; at 33.0 µM -4% | [12]; at 100.0 µM 9% | [13]; at 1.2 µM -1% | [13]; at 3.7 µM -1% | [13]; at 11.0 µM -1% | [13]; at 33.0 µM -2% | [13]; at 100.0 µM 21% | [14]; at 1.2 µM -1% | [14]; at 3.7 µM 1% | [14]; at 11.0 µM 3% | [14]; at 33.0 µM 20% | [14]; at 100.0 µM 46% | [15]; [17] 3% | [15]; [18] 20% | [15]; at 50.0 µM 32.8% | [16]; at 1.2 µM 1% | [16]; at 3.7 µM 1% | [16]; at 11.0 µM 11% | [16]; at 33.0 µM 59%
active: [11]; at 11.0 µM 85% | [11]; at 33.0 µM 94% | [11]; [18] 92% | [11]; at 50.0 µM 93.3% | [11]; at 100.0 µM 94% | [16]; at 100.0 µM 77%

COC1=CCC23C(=O)C=CC(=O)C2(C1)C(=O)c1ccccc1C3=O (stereo unspecified)
active: [1]; at 100.0 µM 89% | [2]; at 100.0 µM 93% | [4]; at 100.0 µM 93% | [5]; [18] 72% | [5]; at 100.0 µM 87% | [6]; [18] 88% | [6]; at 100.0 µM 91% | [7]; at 100.0 µM 92% | [8]; [18] 76% | [8]; at 50.0 µM 74.7% | [9]; at 100.0 µM 92% | [11]; [18] 78% | [11]; at 50.0 µM 74.4% | [11]; at 100.0 µM 91% | [12]; at 100.0 µM 93% | [13]; at 100.0 µM 95% | [14]; at 100.0 µM 93% | [15]; [18] 84% | [16]; at 100.0 µM 83%
inactive: [1]; at 1.2 µM -40% | [1]; at 3.7 µM -35% | [1]; at 11.0 µM 12% | [1]; at 33.0 µM 54% | [2]; at 1.2 µM -34% | [2]; at 3.7 µM -24% | [2]; at 11.0 µM -16% | [2]; at 33.0 µM -1% | [3]; at 1.2 µM 19% | [3]; at 3.7 µM 17% | [3]; at 11.0 µM 25% | [3]; at 33.0 µM 30% | [3]; at 100.0 µM 62% | [4]; at 1.2 µM -24% | [4]; at 3.7 µM -14% | [4]; at 11.0 µM 6% | [4]; at 33.0 µM 40% | [5]; at 1.2 µM -27% | [5]; at 3.7 µM -47% | [5]; [17] 19% | [5]; at 11.0 µM 12% | [5]; at 33.0 µM 52% | [5]; at 50.0 µM 65.8% | [6]; at 1.2 µM 8% | [6]; at 3.7 µM -4% | [6]; [17] 20% | [6]; at 11.0 µM -11% | [6]; at 33.0 µM 34% | [6]; at 50.0 µM 55.5% | [7]; at 1.2 µM -24% | [7]; at 3.7 µM 2% | [7]; at 11.0 µM 1% | [7]; at 33.0 µM 50% | [8]; [17] -2% | [9]; at 1.2 µM 17% | [9]; at 3.7 µM 8% | [9]; at 11.0 µM 18% | [9]; at 33.0 µM 38% | [10]; [17] 0% | [10]; [18] -49% | [10]; at 50.0 µM 36.5% | [11]; at 1.2 µM -30% | [11]; at 3.7 µM -38% | [11]; [17] 2% | [11]; at 11.0 µM -29% | [11]; at 33.0 µM 15% | [12]; at 1.2 µM -11% | [12]; at 3.7 µM -5% | [12]; at 11.0 µM 23% | [12]; at 33.0 µM 40% | [13]; at 1.2 µM -11% | [13]; at 3.7 µM -25% | [13]; at 11.0 µM -2% | [13]; at 33.0 µM 54% | [14]; at 1.2 µM 10% | [14]; at 3.7 µM -6% | [14]; at 11.0 µM 24% | [14]; at 33.0 µM 61% | [15]; [17] 26% | [15]; at 50.0 µM 68.2% | [16]; at 1.2 µM -21% | [16]; at 3.7 µM -20% | [16]; at 11.0 µM 32% | [16]; at 33.0 µM 44%
